Several values for one entry are separate records, joined by “and”; a condition that tells them apart may be missing. Equal values may be shown once. Inconclusive results are not listed. For some of these results: Potency and affinity values are given separately. Activity calls are given as the source filed them.
Tests used:
[1] = target: T1, Hexokinase-4 (Homo sapiens) + Glucokinase regulatory protein (Homo sapiens) (UniProt P35557+Q14397); assay: qHTS assay for inhibitors of recombinant human GCK-GKRP interaction: Diaphorase-coupled assay (AID 743205)
Summary of the method: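 A kinetic fluorescence read (Ex 525/Em 590 nm, every minute for 30 minutes) tracked resorufin from a G6PDH-diaphorase coupled GCK reaction. It contained 10 nM GST-GCK, 10 nM FLAG-GKRP, 5 mM glucose, 0.4 mM ATP in Hepes pH 7.6. Normalized to with/without-enzyme DMSO controls.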

[2] = target: T1, Hexokinase-4 (Homo sapiens) + Glucokinase regulatory protein (Homo sapiens); assay: qHTS assay for inhibitors of recombinant human GCK-GKRP interaction: ADP-Glo assay (AID 743206);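 also: plate controls were DMSO plus enzyme for no effect and no enzyme for full effect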
Summary of the method: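 GST-GCK and FLAG-GKRP (15 nM each in the dispensed mix, with 2 uM S6P) react with 0.4 mM ATP and 5 mM glucose (final) in Hepes pH 7.6 for 60 min at room temperature. ADP is measured by ADP-Glo luminescence.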

[3] = target: T1, Hexokinase-4 (Homo sapiens) + Glucokinase regulatory protein (Homo sapiens); assay: qHTS assay for inhibitors of recombinant human GCK-GKRP interaction: HTRF assay (AID 743207);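 also: 0% = DMSO with GCK present and -100% = DMSO wells lacking GCK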
Summary of the method: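 After 60 min equilibration at room temperature with anti-FLAG XL665 and anti-GST antibodies, FRET ratio (665/615 nm, excitation 320 nm) was read. Proteins: GST-GCK and FLAG-GKRP, each 5 nM, plus 2 uM S6P, pH 7.1 buffer; GCK-free wells define minimum signal.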

[4] = qHTS Assay for Identifying Gametocytocidal Compounds (AID 743244);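 also: % is scaled to controls: 0 for no effect and ±100 for the full control effect; actives lower the fluorescent signal which means gametocytes are killed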; conditions: P. falciparum 3D7 stage III-V gametocytes, alamarBlue, 72 h; max response: stronger effect = lower value
Summary of the method: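 P. falciparum 3D7 stage III–V gametocytes (20,000 cells/well) were exposed to compounds for 72 h at 37 °C, 5% CO2. AlamarBlue was then added for 24 h; decreased resorufin fluorescence (Ex 525/Em 598 nm) indicated loss of viability.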

[5] = Ebola virus entry assay, green channel fluorescence
[6] = Ebola virus entry assay, reporter ratio channel; Channel type: primary
[7] = Ebola virus entry assay, blue channel (ratio component)
[8] = qHTS assay for small molecule agonists of the antioxidant response element (ARE) signaling pathway measured by Nrf2-dependant transcriptional activity - cell viability counter screen (AID 720653; active = well fitted curve in the direction sought with a large enough effect in the repeat runs; an effect the other way counts as inactive or inconclusive; also: % is scaled to controls: 0 for no effect and ±100 for the full control effect); conditions: ARE-bla HepG2 viability, CellTiter-Glo ATP luminescence, 16 h; max response: stronger effect = lower value
Summary of the method: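 ARE-bla HepG2 cells treated with compounds for 16 h at 37C; this counter screen measures viability as intracellular ATP by CellTiter-Glo luminescence after 30 min at room temperature.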

[9] = qHTS assay for cell viability of HEK293 cells (AID 743288); conditions: ATP luminescence (CellTiter-Glo), 18 h; max response: stronger effect = lower value; also: % is scaled to controls: 0 for no effect and ±100 for the full control effect; nearly all actives have a fitted effect of over 50% in size
Summary of the method: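 Total intracellular ATP, measured with a luciferase-coupled reagent, indicates the number of viable HEK293 cells. Exposure to test chemicals lasts 18 h at 37 C in 1,536-well format at 2,000 cells/well.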

[10] = qHTS assay for cell viability of the p53RE-bla HCT-116 cell line (AID 743292); also: % is scaled to controls: 0 for no effect and ±100 for the full control effect; nearly all actives have a fitted effect of over 55% in size
Summary of the method: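 CellSensor p53RE-bla HCT-116 cells (4,000/well) pre-incubated 5 h at 37 C, then exposed to compounds in DMSO for 16 h at 37 C. Viability read as ATP content by CellTiter-Glo luminescence after 30 min at room temperature.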

[11] = qHTS profiling of the MIPE4 collection as inhibitors of Plasmodium falciparum (3D7) proliferation (AID 743344; call rule not given here;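 also: scaled between DMSO vehicle wells and 0.29 µM artemisinin as full inhibition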); conditions: P. falciparum 3D7 in erythrocytes, SYBR Green DNA fluorescence, 72 h; at 28.5 µM (top of the series)
Summary of the method: (§1)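 Erythrocytes infected with P. falciparum (0.3% parasitemia, 2.5% hematocrit) incubated with compounds 72 h at 37 C, 5% CO2. Lysis with saponin/Triton buffer containing SYBR Green I, overnight at room temperature in the dark; DNA fluorescence (485/535 nm) normalised to 0.29 uM artemisinin and DMSO.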

[12] = qHTS profiling of the MIPE4 collection as inhibitors of Plasmodium falciparum (DD2) proliferation (AID 743345; call rule not given here); conditions: P. falciparum Dd2 in erythrocytes, SYBR Green DNA, 72 h; at 28.5 µM (top of the series) unless noted
Summary of the method: as §1

[13] = qHTS profiling of the MIPE4 collection as inhibitors of Plasmodium falciparum (DD2) proliferation (Rep 2) (AID 743346; call rule not given here); conditions: P. falciparum Dd2 in erythrocytes, SYBR Green DNA, 72 h; at 28.5 µM (top of the series)
Summary of the method: as §1

[14] = qHTS profiling of the MIPE4 collection as inhibitors of Plasmodium falciparum (HB3) proliferation (AID 743347; call rule not given here;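 also: plate controls were DMSO vehicle wells for no effect and artemisinin wells for full effect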); conditions: P. falciparum HB3 in erythrocytes, SYBR Green DNA, 72 h; at 28.5 µM (top of the series)
Summary of the method: as §1

[15] = Ebola virus entry assay, blue channel fluorescence
[16] = Ebola virus entry reporter assay, green channel fluorescence

T1 sequence (P35557 whole entry, looked up): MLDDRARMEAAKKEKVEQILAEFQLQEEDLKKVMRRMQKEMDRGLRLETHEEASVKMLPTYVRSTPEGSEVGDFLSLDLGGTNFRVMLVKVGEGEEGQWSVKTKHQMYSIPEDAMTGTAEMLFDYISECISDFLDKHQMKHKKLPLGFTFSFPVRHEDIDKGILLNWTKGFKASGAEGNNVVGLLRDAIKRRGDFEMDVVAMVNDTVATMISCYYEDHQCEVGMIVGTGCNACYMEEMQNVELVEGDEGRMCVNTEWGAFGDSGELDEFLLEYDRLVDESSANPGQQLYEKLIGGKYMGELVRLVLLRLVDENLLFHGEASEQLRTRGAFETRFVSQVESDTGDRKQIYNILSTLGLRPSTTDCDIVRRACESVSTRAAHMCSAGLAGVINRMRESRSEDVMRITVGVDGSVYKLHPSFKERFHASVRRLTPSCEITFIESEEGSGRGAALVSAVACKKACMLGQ
T1 sequence (Q14397 whole entry, looked up): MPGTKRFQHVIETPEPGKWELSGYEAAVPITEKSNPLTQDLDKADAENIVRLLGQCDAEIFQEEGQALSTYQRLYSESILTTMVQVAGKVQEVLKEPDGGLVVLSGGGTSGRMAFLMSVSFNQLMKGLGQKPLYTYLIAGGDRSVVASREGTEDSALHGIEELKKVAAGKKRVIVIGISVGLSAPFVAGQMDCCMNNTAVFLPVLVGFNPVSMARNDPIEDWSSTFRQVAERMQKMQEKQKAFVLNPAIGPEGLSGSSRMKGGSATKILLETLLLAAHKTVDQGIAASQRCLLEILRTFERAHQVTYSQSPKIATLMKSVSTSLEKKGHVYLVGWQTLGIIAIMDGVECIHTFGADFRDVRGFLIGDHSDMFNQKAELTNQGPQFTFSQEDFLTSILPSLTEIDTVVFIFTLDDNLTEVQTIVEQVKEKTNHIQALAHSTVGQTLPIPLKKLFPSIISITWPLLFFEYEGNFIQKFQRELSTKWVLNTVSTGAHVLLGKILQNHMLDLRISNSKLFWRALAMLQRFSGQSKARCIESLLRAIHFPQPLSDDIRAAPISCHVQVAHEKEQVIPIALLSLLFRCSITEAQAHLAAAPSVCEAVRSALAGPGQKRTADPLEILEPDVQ

NCCc1c[nH]c2ccc(O)cc12
inactive: outcome [1] | outcome [2] | outcome [3] | max response [4] 9.61%

CNCCc1ccc(O)c(O)c1
inactive: outcome [1] | outcome [2] | outcome [3]

C[C@@H](N)Cc1cnc[nH]1
inactive: outcome [1] | outcome [2] | outcome [3] | max response [4] 1.66%

CCC1(CCC(C)C)C(=O)NC(=O)NC1=O
inactive: max response [4] 2.89% | outcome [5] | outcome [6] | outcome [7]

CN1[C@@H]2CC[C@H]1CC(OC(=O)C(O)c1ccccc1)C2 (stereo not given in full)
inactive: outcome [7]

O=C(O)[C@@H]1CCN1
inactive: outcome [1] | outcome [2] | outcome [3] | max response [4] 23.1%

Clc1cnc(Oc2ccc(Oc3ncc(Cl)cc3Cl)cc2)c(Cl)c1
inactive: max response [8] -6.15% | outcome [1] | outcome [2] | outcome [3] | max response [4] 17.9% | max response [9] -12.9% | Potency [10]

Clc1ccccc1CN1CCc2sccc2C1
inactive: outcome [6] | outcome [7]

Cc1nccc2c1[nH]c1ccccc12
inactive: outcome [1] | outcome [2] | outcome [3] | max response [4] 22.2%

COC(=O)c1cncn1C(C)c1ccccc1 (stereo not given)
inactive: max response [4] -7.45% | outcome [5] | outcome [6] | outcome [7]

O=C(O)C(Cl)Cl
inactive: max response [8] -10.5% and 2.18% | max response [4] -4.42% and 4.64% | max response [9] -7.67% and 1.66% | Potency [10] | outcome [5] | outcome [6] | outcome [7]

CCCCCC[C@H]1C(=O)O[C@H](C)[C@H](NC(=O)c2cccc(NC=O)c2O)C(=O)O[C@@H](C)[C@@H]1OC(=O)CC(C)C
12%: parasite growth, % of DMSO control [11]
inactive: max response [8] -26.8% | max response [9] -27.4%
17.3%: parasite growth remaining, % of DMSO control (lower = more inhibition) [12]
14.5%: parasite growth, % of control (lower = inhibition) [13]
26.2%: growth, % of control [14]

CN[C@@H](C)[C@H](O)c1ccccc1
inactive: max response [4] -11.3% | outcome [5] | outcome [6] | outcome [7]

CC(C)(C)NC[C@H](O)c1ccc(O)cc1Cl
inactive: max response [4] 2.84% | outcome [5] | outcome [6] | outcome [7]

O=C1C(I)=CC(=C(c2cc(I)c(O)c(I)c2)c2ccccc2C(=O)O)C=C1I
inactive: max response [4] 4.96% and 16.9% | outcome [5] | outcome [6] | outcome [7]

CC(Cc1ccc(O)cc1)NCC(O)c1cc(O)cc(O)c1 (stereo not given)
inactive: outcome [1] | outcome [2] | outcome [3]

Cc1cc(C(=O)NNCc2ccccc2)no1
inactive: outcome [15] | outcome [16]

CC(O)CN1CCN(CC(=O)[O-])CCN(CC(=O)[O-])CCN(CC(=O)[O-])CC1.[Gd+3] (stereo not given)
inactive: max response [4] 1.03% and -10.9% | outcome [6] | outcome [7]

From PubChem BioAssay (NCATS)
